Bioassay records as filed in PubChem.
A selection: hits, their analogues and other compounds. The true share with any hit is near 2.4%.
GLP1R ag: qHTS of GLP-1 Receptor Agonists; Glucagon-like peptide 1 receptor (Homo sapiens), P43220; HEK293 GLP-1R CRE-luciferase, luminescence, 4-6 h; cells express a hypersensitive GLP-1R form; Potency, µM (top dose mostly 45.6 µM), without a hit: at the top dose activation, hits mostly activators; 380,000 tested, 0.007% active; AID 624172, 2012; further: potency means the concentration at half of the fitted maximal effect; % of control where 0% means no effect
TRHR enhancer: qHTS for Small Molecule Agonists and Allosteric Enhancers of Human TRH Receptor: Primary Screen for Enhancers; TRHR cells, fluo-8 calcium fluorescence, EC20 TRH enhancement; Thyrotropin-releasing hormone receptor (Homo sapiens), P34981; AID 493056, 2011; 360,000 tested, 0.66% active; enhancement, % at 2 µM; in the data active means enhancement above about 30%; further: 0% is about no effect
Target sequence (P34981 whole entry, looked up): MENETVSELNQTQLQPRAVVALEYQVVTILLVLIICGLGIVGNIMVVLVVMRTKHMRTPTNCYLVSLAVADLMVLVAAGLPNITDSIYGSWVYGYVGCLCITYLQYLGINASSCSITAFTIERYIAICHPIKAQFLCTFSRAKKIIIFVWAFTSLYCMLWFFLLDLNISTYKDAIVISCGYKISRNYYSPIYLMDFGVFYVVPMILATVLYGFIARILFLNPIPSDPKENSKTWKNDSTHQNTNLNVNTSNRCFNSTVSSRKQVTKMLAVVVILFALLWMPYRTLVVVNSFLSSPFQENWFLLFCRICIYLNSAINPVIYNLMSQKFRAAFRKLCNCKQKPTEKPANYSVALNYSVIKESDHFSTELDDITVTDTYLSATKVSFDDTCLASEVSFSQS
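Enhancer read-out: after compound pinning and an initial kinetic agonist-mode read, an EC20 of TRH (10 nM final) was injected and fluo-8 calcium signal (Ex 480/Em 530) followed at 1 s/cycle for 100 cycles in TRHR-expressing cells.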
PTHR1 agonist: qHTS for PTHR1 Agonists: Primary Screen | Parathyroid hormone/parathyroid hormone-related peptide receptor (Homo sapiens), Q03431 | HEK293 GP2 PTHR1 cells, GloSensor cAMP luminescence, 1 h | Potency, µM (titrated, usually from 115 µM), for inactives: top-dose activation, actives largely listed as activators | 410,000 tested, 0.075% active | AID 743266, 2014; further: potency means the concentration at half of the fitted maximal effect; nearly all actives have a fitted effect of over 55% in size
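HEK-293-derived GP2 cells expressing PTHR1 and a GloSensor cAMP reporter, 3,000/well, plated overnight, given luciferin plus IBMX (each 0.5 mM as added) for 1 h at 37 °C, then compound for 1 h at 37 °C. Luminescence was read after 15 min at room temperature.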
GLP-1R inv ag: qHTS of GLP-1 Receptor Inverse Agonists (Inhibition Mode); Glucagon-like peptide 1 receptor (Homo sapiens), P43220; HEK293 GLP-1R CRE-luciferase, luminescence, 24 h; GLP-1R form is constitutively active; Potency, µM (titrated, usually from 38.3 µM), for inactives: at the highest dose activity change, negative = inhibition, actives largely listed as inhibitors; 410,000 tested, 1.6% active; further: potency means the concentration at half of the fitted maximal effect; on the % scale 0 is the no-effect control and ±100 the full control effect; nearly all actives have a fitted effect of over 55% in size
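Cells are plated, allowed 12 hours at 37 deg C, then treated with compounds for 24 hr before luciferase detection reagent is added and luminescence is read after 12 min at room temperature. The HEK293 line carries constitutively active GLP-1R with a cAMP-responsive reporter.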
GLP1R cytotox: qHTS of GLP-1 Receptor Inverse Agonists: Cytotox Screen; HEK293 cAMP-luciferase reporter cells, luminescence, 24 h; Potency, µM (top dose mostly 38.3 µM), for the others: top-dose activity change, negative = inhibition, actives largely listed as inhibitors; 410,000 tested, 0.13% active; AID 624418, 2012;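 further: loss of luciferase light is scored as toxicity; potency means the concentration at half of the fitted maximal effect; on the % scale 0 is the no-effect control and ±100 the full control effect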
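Luminescence readout: signal drop marks cytotoxicity. Plated cells grew 12 h at 37 °C, 5% CO2, received 23 nL compound for 24 h, then got luciferase reagent, read after 12 min at RT.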
TRHR agonist: qHTS for Small Molecule Agonists and Allosteric Enhancers of Human TRH Receptor: Primary Screen for Agonists. 360,000 tested, 0.18% active. TRHR cells, calcium flux fluo-8, FDSS agonist mode. Thyrotropin-releasing hormone receptor (Homo sapiens), P34981. AID 493084, 2011. activation, % at 2 µM; in the data active means activation above about 30%; further: 0% is about no effect
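In this calcium-flux screen, cells bearing human TRHR are dye-loaded with fluo-8, baselined for 10 cycles, then exposed to library compounds; positive kinetic calcium responses during the agonist phase mark hits, with TRH as control.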
Starred values were filed as active, the others as inactive; i = inactive; ? = inconclusive; · = not tested or not shown; [ ] = dose if it differs, or a comment. Unless noted, the call rests on the fitted dose curve; in most records, active means well fitted curve in the direction sought with a large enough effect; inconclusive means small, poorly fitted or top-dose-only effect, or another doubt; inactive means no such curve, though single readings can be large; an effect the other way counts as inactive or inconclusive.

SMILES	GLP1R ag	TRHR enhancer	PTHR1 agonist	GLP-1R inv ag	GLP1R cytotox	TRHR agonist
CCN1/C(=C/C=C/c2oc3ccc4ccccc4c3[n+]2CC)Oc2ccc3ccccc3c21	0.5%	-0.5	i	?	?	31.4*
COCCN1C(=O)c2ccccc2C1c1nnnn1-c1ccc2c(c1)OCCO2 (stereo not given)	3.9%	·	i	19.6%	6.3%	·
CC1(C)CC(=O)C(C(c2ccco2)C2C(=O)CC(C)(C)CC2=O)C(=O)C1	0.5%	38.6*	-11.3%[57.5 µM]	0.0%	0.3%	0.1
CCOC(=O)Cc1ccc(NC(=O)Nc2cc3c(cc2N2CCCCC2)n(C)c(=O)n3C)cc1	0.8%	3.3	-6.8%	-15.2%	1.3%	1.1
NC(=O)CSc1nnc(-c2ccc(S(=O)(=O)N3CCCC3)cc2)n1CC1CCCO1 (stereo not given)	15.9%	-12.0	i	7.5%	1.2%	0.1
Cc1cc(O)c2c(C)c(CC(=O)N3CCN(C(=O)C4COc5ccccc5O4)CC3)c(=O)oc2c1 (stereo not given)	-0.4%	-2.7	-43.5%	6.31µM*	12.0%	-1.6
COc1ccc(CCc2ccnc3ccccc23)cc1	38.2%	·	-20.4%	?	-1.0%	·
COc1ccc(OCc2n(CC(=O)OC3CC(C)CCC3C(C)C)c3ccccc3[n+]2C)cc1 (stereo not given)	0.5%	-4.3	-18.1%	?	?	1.5
C=CCn1c(=O)/c(=C/c2ccc(O)cc2)s/c1=C(/C#N)c1nnc2n1CCCCC2	3.0%	-6.2	?	28.1%	0.0%	30.2*
CCN(CC)c1ccc2cc(C(=O)Nc3cccnc3N3CCOCC3)c(=O)oc2c1	·	8.7	·	·	·	3.7
COCCCn1c(=O)c2sccc2n2c(CCCC(=O)NC3CCC(C)CC3)nnc12 (stereo not given)	·	2.7	i	2.4%	-3.0%	-0.1
CCCCn1cnc2c(SCc3ccccc3Cl)nc(N)nc21	34.0%	·	i	10µM*	-11.3%	·
CCN(CC)C(C(=O)Nc1ccc(C(C)C)cc1)c1ccc2c(c1)OCO2 (stereo not given)	-0.3%	6.9	-4.8%	7.08µM*	?	0.2
CCOC(=O)C(Oc1ccc2c(-c3ccccc3)cc(=O)oc2c1)c1ccccc1 (stereo not given)	14.2%	-5.5	-6.2%	11.2µM*	23.6%	0.2
COc1cccc(C2CCCN2Cc2nc(CCC(C)C)no2)c1 (stereo not given)	3.8%	-6.5	-19.3%	?	15.1%	-0.4
Cc1ccc(-c2cc(C(=O)Nc3nccs3)c3ccccc3n2)o1	-19.9%	-2.6	-13.1%	10µM*	27.7%	0.6
CC(=Nc1ccc(C)cc1)c1sc2ccccc2c1O	-7.2%	-5.8	10.9%	12.6µM*	136.7%	18.9
CCSc1nnc(NC(=O)NC(CC)(C(F)(F)F)C(F)(F)F)s1	-30.4%	-5.0	-28.1%[57.5 µM]	7.08µM*	?	3.9
CS(=O)(=O)c1ncc(CO)n1Cc1ccccc1	13.2%	-5.2	i	13.1%	-4.1%	0.4
CCOC(=O)c1c(C)oc2nc(C)nc(NCCCN3CCN(c4cccc(C)c4)C(C)C3)c12 (stereo not given)	·	37.7*	?	0.2%	-6.5%	-1.1
COc1ccc(-c2csc(NC(=O)Cc3ccccc3F)n2)cc1OC	18.1%	-7.4	-35.7%	?	1.9%	0.3
Cc1ccc(NC(=O)NCC2CCN(Cc3cccc(Cl)c3)CC2)cc1Cl	2.5%	-4.3	-7.6%	2.24µM*	?	2.0
CC1(C(=O)NS(=O)(=O)c2ccccc2Cl)CCN1C(=O)Cc1cc(F)ccc1F (stereo not given)	0.2%	·	i	-24.7%	0.3%	·
CCOc1ccccc1NS(=O)(=O)c1c(-c2ccc(C)cc2)csc1C(=O)OC	·	0.9	i	11.2µM*	1.1%	1.2
COc1ccc(-c2nc3ccccc3n2Cc2ccc(Cl)cc2)cc1	·	1.4	i	10µM*	-1.6%	-0.8
SMILES	GLP1R ag	TRHR enhancer	PTHR1 agonist	GLP-1R inv ag	GLP1R cytotox	TRHR agonist
COc1ccc(CCN(C)C(=O)c2cccc(S(=O)(=O)N3CCN(c4ccc(F)cc4)CC3)c2)cc1OC	10.2%	·	-35.9%	26.9%	-4.6%	·
CC(=O)C1=C(C)NC(SCC(=O)c2ccc(F)cc2)=C(C#N)C1CC(C)C (stereo not given)	-2.4%	-0.9	-8.9%	?	128.3%	-0.7
Cc1sc2ncnc(SC(C)C(=O)N3c4ccccc4Sc4ccccc43)c2c1C (stereo not given)	0.0%	-7.0	i	8.91µM*	-11.5%	0.2
O=C(Nc1ccc(S(=O)(=O)N2CCOCC2)cc1)c1cc(-c2cc(Cl)ccc2O)n[nH]1	-5.0%	-0.8	-32.8%	3.55µM*	?	1.9
Cc1cc(C)n(/C(=C\N(C)C)C(=O)c2ccc(Cl)cc2)n1	-4.6%	-5.0	i	10.5%	1.2%	0.2
CSc1ccc(CN(C)C(=O)C23CC4CC(CC(Cl)(C4)C2)C3)cc1	31.6%	-7.8	-17.9%	10µM*	-2.9%	-0.3
O=C1CCC/C(=N/NC(=O)c2sc3ccccc3c2Cl)C1	-1.7%	4.2	14.0%	1.1%	53.3%	38.7*
CC1=CC(C)(C)NC(=S)N1c1ccc(C)c(C)c1	3.8%	-2.0	14.3%	11.2µM*	11.2µM*	-0.9
Cc1cc(CN2CCN(c3cccc(C)c3C)CC2)cs1	·	5.6	-20.5%	?	0.2%	0.0
O=C(Nc1nc(-c2ccc(Br)cc2)cs1)c1cccnc1	4.3%	-9.8	-19.5%	23.1%	-2.4%	0.4
C/C(=N\NC(=O)CN(c1ccccc1)S(C)(=O)=O)c1ccccc1O	-4.9%	-4.2	i	5.01µM*	-11.5%	1.1
Cc1ccc2nc(C3CCCN3Cc3nc(CCC(C)C)no3)[nH]c2c1 (stereo not given)	-3.6%	-2.4	-5.5%	7.08µM*	2.6%	-2.7
CCCCOc1ccc(OCCNC(=O)c2ccco2)cc1	17.8%	16.7	i	?	-1.3%	-1.1
CN1CCC(N2CCN(C3CN(Cc4ccccc4)S(=O)(=O)C3)CC2)CC1 (stereo not given)	1.6%	·	-20.1%	-12.2%	1.0%	·
CCCCNCC1C(Oc2ccc(Cl)cc2)C(=O)N1c1ccccc1C (stereo not given)	3.4%	-5.1	-9.0%	10µM*	?	0.3
